The supplement of paper PMC4206461

Tested on: Pseudomonas aeruginosa PA14 dppA1-A5 penta mutant + pBBR5.DppA1 (PA14_58350)
Assay: respiration area under curve with compound as sole nitrogen source, 24 h (OmniLog AUC (arbitrary units)); higher = more respiration / better utilisation as nitrogen source, active = 2000 or more
Protocol: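 Biolog Phenotype MicroArray plates PM6-PM8: each di/tripeptide is the sole nitrogen source. Tetrazolium reduction was read in the OmniLog for 24 h at 37°C and summarised as area under the respiration curve (arbitrary units). Values below 2000 count as no respiration. Strain is the SBP penta mutant complemented with DppA1 on a plasmid under its native promoter. Lys/His/Cys peptides are excluded.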

SMILES | respiration area under curve
C[C@H](N)C(=O)N[C@@H](CCC(N)=O)C(=O)O (plate: PM8) | 10400 (active)
N[C@@H](Cc1ccc(O)cc1)C(=O)N[C@@H](Cc1ccc(O)cc1)C(=O)O (plate: PM7) | 6170 (active)
N[C@@H](Cc1c[nH]c2ccccc12)C(=O)N[C@@H](CC(=O)O)C(=O)O (plate: PM7) | 502 (inactive)
CC(C)[C@H](NC(=O)[C@@H](N)CO)C(=O)O (plate: PM7) | 6730 (active)
N[C@@H](CC(=O)O)C(=O)N[C@@H](CCC(=O)O)C(=O)O (plate: PM6) | 437 (inactive)
NCC(=O)NCC(=O)NCC(=O)O (plate: PM8) | 940 (inactive)
CC[C@H](C)[C@H](NC(=O)CN)C(=O)O (plate: PM8) | 4580 (active)
CC(C)C[C@H](N)C(=O)NCC(=O)O (plate: PM6) | 5940 (active)
CC[C@H](C)[C@H](N)C(=O)N[C@@H](Cc1ccc(O)cc1)C(=O)O (plate: PM6) | 655 (inactive)
O=C(O)[C@H](Cc1ccccc1)NC(=O)[C@@H]1CCCN1 (plate: PM7) | 6240 (active)
C[C@H](NC(=O)[C@@H](N)Cc1c[nH]c2ccccc12)C(=O)O (plate: PM7) | 2360 (active)
N[C@@H](Cc1ccccc1)C(=O)N1CCC[C@H]1C(=O)O (plate: PM7) | 3980 (active)
CCC(C)C(N)C(=O)NC(CC(N)=O)C(=O)O (stereo not given) (plate: PM8) | 7760 (active)
N[C@@H](CO)C(=O)N1CCC[C@H]1C(=O)O (plate: PM7) | 12700 (active)
O=C(O)[C@H](Cc1c[nH]c2ccccc12)NC(=O)[C@@H]1CCCN1 (plate: PM8) | 1320 (inactive)
CC(C)[C@H](NC(=O)[C@H](C)N)C(=O)O (plate: PM8) | 7610 (active)
CSCC[C@H](NC(=O)[C@H](C)N)C(=O)O (plate: PM8) | 6710 (active)
CC(C)[C@H](NC(=O)[C@@H](N)CC(=O)O)C(=O)O (plate: PM6) | 1900 (inactive)
CC[C@H](C)[C@H](N)C(=O)N[C@@H](C)C(=O)O (plate: PM6) | 2520 (active)
NCC(=O)N[C@@H](Cc1c[nH]c2ccccc12)C(=O)O (plate: PM6) | 49.2 (inactive)

SMILES | respiration area under curve
NC(N)=NCCC[C@H](N)C(=O)N[C@@H](Cc1ccccc1)C(=O)O (plate: PM6) | 7570 (active)
CC(C)C[C@H](NC(=O)[C@@H](N)Cc1ccc(O)cc1)C(=O)O (plate: PM7) | 6720 (active)
CC(C)C[C@H](N)C(=O)N[C@@H](CCCN=C(N)N)C(=O)O (plate: PM6) | 8260 (active)
N[C@@H](CCC(=O)O)C(=O)N[C@@H](CC(=O)O)C(=O)O (plate: PM6) | 19.3 (inactive)
CC(C)[C@H](N)C(=O)N[C@@H](Cc1ccc(O)cc1)C(=O)N[C@H](C(=O)O)C(C)C (plate: PM8) | 7350 (active)
NC(=O)CC[C@H](NC(=O)[C@@H]1CCCN1)C(=O)O (plate: PM7) | 9270 (active)
N[C@@H](CC(=O)O)C(=O)N[C@@H](CC(=O)O)C(=O)O (plate: PM6) | 197 (inactive)
CC(C)[C@@H](NC(=O)CN)C(=O)O (plate: PM8) | 0 (inactive)
CSCC[C@H](N)C(=O)N[C@@H](CC(=O)O)C(=O)O (plate: PM7) | 4440 (active)
CC(C)C[C@H](N)C(=O)N[C@H](CC(C)C)C(=O)O (plate: PM8) | 284 (inactive)
N[C@@H](Cc1ccccc1)C(=O)N[C@@H](Cc1ccc(O)cc1)C(=O)O (plate: PM8) | 2050 (active)
NC(=O)CC[C@H](NC(=O)[C@@H](N)CCC(N)=O)C(=O)O (plate: PM6) | 6630 (active)
C[C@@H](O)[C@H](N)C(=O)N[C@@H](Cc1ccccc1)C(=O)O (plate: PM8) | 6440 (active)
CSCC[C@H](N)C(=O)N[C@@H](Cc1ccccc1)C(=O)O (plate: PM7) | 680 (inactive)
CSCC[C@H](N)C(=O)N1CCC[C@H]1C(=O)O (plate: PM7) | 8590 (active)
NC(N)=NCCC[C@H](N)C(=O)N[C@@H](Cc1ccc(O)cc1)C(=O)O (plate: PM6) | 8490 (active)
NC(=O)C[C@H](NC(=O)[C@@H](N)CO)C(=O)O (plate: PM8) | 10900 (active)
N[C@@H](CO)C(=O)N[C@@H](Cc1ccc(O)cc1)C(=O)O (plate: PM7) | 5300 (active)
CC(C)C[C@H](NC(=O)[C@@H](N)Cc1c[nH]c2ccccc12)C(=O)O (plate: PM7) | 3710 (active)
C[C@H](NC(=O)[C@@H](N)CO)C(=O)O (plate: PM7) | 9020 (active)
